“And” between values parts separate entries of the source, which are not always exact repeats. Equal values may be shown once. Screen size: about 5,500 compounds; about 2,000 (36%) were called active. About 18% were inconclusive and are not listed. Rule as the data show it: active = normalized growth mostly below about 0.91 (no sharp cut-off); inconclusive = no clear call, values can overlap the other calls; inactive = mostly above about 0.92. The list shows a part of the results.
Test: chemical genetic growth profiling, strain panel (AID 1159580);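 also: tested at 20 µM; growth read once vehicle control cultures reached saturation at 30 °C; 1 = growth at the plate median or of vehicle wells; lower values mean less growth of the strain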
Conditions: growth OD

Measured: normalized growth

NCCCCC(=O)O
inactive: S. cerevisiae deletion strains, locus YKL009W, strain mrt4, hits give low values 1.01 | S. cerevisiae deletion strains, locus YKL068W, hits give low values 1 | S. cerevisiae deletion strains, locus YKL085W, strain MDH1 (second series), hits give low values 1.04 | S. cerevisiae deletion strains, locus YKL085W, strain MDH1, hits give low values 1.04 | S. cerevisiae deletion strains, locus YKL160W, strain elf1, hits give low values 1.03 | S. cerevisiae deletion strains, locus YKL190W, strain CNB1, hits give low values 1.02 | S. cerevisiae deletion strains, locus YKR001C, strain vps1, hits give low values 0.996 | S. cerevisiae deletion strains, locus YKR026C, strain gcn3, hits give low values 1.02 | S. cerevisiae deletion strains, locus YKR091W, strain srl3, hits give low values 1.02 | S. cerevisiae deletion strains, locus YLL001W, strain dnm1, hits give low values 1.01 | S. cerevisiae deletion strains, locus YLL026W, hits give low values 1.01 | S. cerevisiae deletion strains, locus YLL041C, strain sdh2, hits give low values 1.01 | S. cerevisiae deletion strains, locus YLR027C, strain aat2, hits give low values 1.02 | S. cerevisiae deletion strains, locus YLR039C, strain RIC1, hits give low values 1.06 | S. cerevisiae deletion strains, locus YLR058C, strain SHM2, hits give low values 1.03 | S. cerevisiae deletion strains, locus YLR102C, strain apc9, hits give low values 0.999 | S. cerevisiae deletion strains, locus YLR113W, strain HOG1, hits give low values 1 | S. cerevisiae deletion strains, locus YLR221C, strain rsa3, hits give low values 1 | S. cerevisiae deletion strains, locus YLR258W, strain gsy2, hits give low values 1.02 | S. cerevisiae deletion strains, locus YLR262C, strain YPT6 (second series), hits give low values 1.03 | S. cerevisiae deletion strains, locus YLR262C, strain YPT6, hits give low values 1.09 | S. cerevisiae deletion strains, locus YLR268W, strain sec22, hits give low values 1 | S. cerevisiae deletion strains, locus YLR320W, strain mms22, hits give low values 1.03 | S. cerevisiae deletion strains, locus YLR330W, strain CHS5, hits give low values 1.02 | S. cerevisiae deletion strains, locus YLR342W, strain FKS1 (second series), hits give low values 1.01 | S. cerevisiae deletion strains, locus YLR342W, strain FKS1, hits give low values 1.02 | S. cerevisiae deletion strains, locus YLR357W, strain rsc2, hits give low values 1.04 | S. cerevisiae deletion strains, locus YLR370C, strain arc18, hits give low values 1.02 | S. cerevisiae deletion strains, locus YLR371W, strain rom2, hits give low values 0.995 | S. cerevisiae deletion strains, locus YLR384C, strain iki3, hits give low values 1.03 | S. cerevisiae deletion strains, locus YLR418C, strain cdc73, hits give low values 1.02 | S. cerevisiae deletion strains, locus YML016C, strain PPZ1, hits give low values 1.03 | S. cerevisiae deletion strains, locus YML032C, strain rad52, hits give low values 0.979 | S. cerevisiae deletion strains, locus YML120C, strain ndi1, hits give low values 1.01 | S. cerevisiae deletion strains, locus YML124C, strain tub3, hits give low values 0.987 | S. cerevisiae deletion strains, locus YMR058W, strain fet3, hits give low values 1.02 | S. cerevisiae deletion strains, locus YMR078C, strain ctf18, hits give low values 0.983 | S. cerevisiae deletion strains, locus YMR125W, strain sto1, hits give low values 1 | S. cerevisiae deletion strains, locus YMR129W, hits give low values 1.02 | S. cerevisiae deletion strains, locus YMR205C, strain PFK2, hits give low values 1.03 | S. cerevisiae deletion strains, locus YMR223W, strain ubp8, hits give low values 0.976 | S. cerevisiae deletion strains, locus YMR231W, strain pep5, hits give low values 1.01 | S. cerevisiae deletion strains, locus YMR263W, strain SAP30, hits give low values 1.03 | S. cerevisiae deletion strains, locus YMR307W, strain GAS1, hits give low values 1.04 | S. cerevisiae deletion strains, locus YNL067W, strain RPL9B, hits give low values 1.04 | S. cerevisiae deletion strains, locus YNL071W, strain lat1, hits give low values 1.01 | S. cerevisiae deletion strains, locus YNL128W, strain TEP1, hits give low values 1.02 and 1.01 | S. cerevisiae deletion strains, locus YNL153C, strain GIM3, hits give low values 1.02 | S. cerevisiae deletion strains, locus YNL175C, strain NOP13, hits give low values 1.03 | S. cerevisiae deletion strains, locus YNL183C, strain NPR1, hits give low values 0.894 | S. cerevisiae deletion strains, locus YNL197C, strain WHI3, hits give low values 1.01 | S. cerevisiae deletion strains, locus YNL209W, strain ssb2, hits give low values 1.02 | S. cerevisiae deletion strains, locus YNL224C, strain SQS1, hits give low values 1 | S. cerevisiae deletion strains, locus YNL233W, strain BNI4, hits give low values 1.03 | S. cerevisiae deletion strains, locus YNL248C, strain rpa49, hits give low values 1.01 | S. cerevisiae deletion strains, locus YNL250W, strain rad50, hits give low values 1 | S. cerevisiae deletion strains, locus YNL271C, strain bni1, hits give low values 0.99 | S. cerevisiae deletion strains, locus YNL298W, strain CLA4, hits give low values 0.99 | S. cerevisiae deletion strains, locus YNL307C, strain MCK1, hits give low values 0.987 | S. cerevisiae deletion strains, locus YNL322C, strain KRE1 (second series), hits give low values 1.02 | S. cerevisiae deletion strains, locus YNL322C, strain KRE1, hits give low values 1.02 | S. cerevisiae deletion strains, locus YNR049C, strain mso1, hits give low values 1.01 | S. cerevisiae deletion strains, locus YNR052C, strain pop2, hits give low values 0.993 | S. cerevisiae deletion strains, locus YOL006C, strain TOP1, hits give low values 1.08 | S. cerevisiae deletion strains, locus YOL012C, strain htz1 0.929 | S. cerevisiae deletion strains, locus YOL147C, strain pex11, hits give low values 0.99 | S. cerevisiae deletion strains, locus YOR001W, strain rrp6, hits give low values 1.03 | S. cerevisiae deletion strains, locus YOR061W, strain CKA2, hits give low values 1.02 | S. cerevisiae deletion strains, locus YOR069W, strain VPS5, hits give low values 1.01 | S. cerevisiae deletion strains, locus YOR070C, strain gyp1, hits give low values 1.02 | S. cerevisiae deletion strains, locus YOR080W, strain dia2, hits give low values 1.02 | S. cerevisiae deletion strains, locus YOR083W, strain WHI5 (second series), hits give low values 1.05 | S. cerevisiae deletion strains, locus YOR083W, strain WHI5, hits give low values 1.02 | S. cerevisiae deletion strains, locus YOR106W, strain vam3, hits give low values 1.02 | S. cerevisiae deletion strains, locus YOR136W, strain idh2, hits give low values 0.982 | S. cerevisiae deletion strains, locus YOR144C, strain elg1, hits give low values 0.999 | S. cerevisiae deletion strains, locus YOR184W, strain ser1, hits give low values 0.984 | S. cerevisiae deletion strains, locus YOR231W, strain MKK1, hits give low values 0.988 | S. cerevisiae deletion strains, locus YOR265W, strain rbl2, hits give low values 1.02 | S. cerevisiae deletion strains, locus YOR270C, strain vph1, hits give low values 1.05 | S. cerevisiae deletion strains, locus YOR290C, strain snf2, hits give low values 1.01 | S. cerevisiae deletion strains, locus YOR316C, strain cot1, hits give low values 0.992 | S. cerevisiae deletion strains, locus YPL051W, strain arl3, hits give low values 1.01 | S. cerevisiae deletion strains, locus YPL055C, strain LGE1, hits give low values 1.05 and 0.99 | S. cerevisiae deletion strains, locus YPL078C, strain atp4, hits give low values 1.03 | S. cerevisiae deletion strains, locus YPL106C, strain sse1, hits give low values 1.03 | S. cerevisiae deletion strains, locus YPL240C, strain hsp82, hits give low values 1.01 | S. cerevisiae deletion strains, locus YPL241C, strain CIN2, hits give low values 0.963 | S. cerevisiae deletion strains, locus YPL256C, strain CLN2, hits give low values 0.965 | S. cerevisiae deletion strains, locus YPR119W, strain clb2, hits give low values 0.989 | S. cerevisiae deletion strains, locus YPR141C, strain kar3, hits give low values 0.98 | S. cerevisiae deletion strains, locus YPR163C, strain tif3, hits give low values 0.982 | S. cerevisiae deletion strains, locus YPR167C, strain met16, hits give low values 0.989 | S. cerevisiae deletion strains, strain wtn01, hits give low values 1 | S. cerevisiae strains, strain wild type, hits give low values 1.01
